# The campaign covered roughly 52,000 compounds. About 4,300 (8.3%) were called active. Only a selection was taken, and actives are over-represented in it overall. Values without a mark were called inactive. Cut-off read from the data, not from the text of the source: active = survival mostly below about 52% (no sharp cut-off); inactive = mostly above about 56%.
# Test system: DeltatarO mutant
# Test: S. aureus survival, RN4220 and DeltatarO strains – OD600, teichoic acid synthesis inhibitors, primary screen (AID 463173)
# Settings: S. aureus RN4220 wild type/DeltatarO growth, OD600, 18 h, hits give low values, screened at 18.75 µg/mL (by protocol)
row,Compound,survival
1,Cc1ccc2[nH]c(C)cc(=S)c2c1,45% (active)
2,Cc1ccc(CN(C(=O)COc2cccc([N+](=O)[O-])c2)c2ccccn2)cc1,39% (active)
3,CCOc1ccc(NC(=O)C(=O)NCCc2csc(-c3ccc(C(F)(F)F)cc3)n2)cc1,94%
4,COc1cccc(-c2ncnn2-c2sc3c(c2C#N)CCCCC3)c1OC,86%
5,Cc1nc(C)c(-c2csc(NCc3ccccc3)n2)s1,65% (active)
6,O=C(Cn1c(=O)nc(-c2ccccc2)c2ccccc21)NCCc1ccc(Cl)cc1,70%
7,CCCCC12CN3CC(C)(CN(C1)C3c1cc(Br)ccc1O)C2=O (configuration not stated),72%
8,CCc1ccc(C(=O)c2cn(CC(=O)Nc3ccc(OC)cc3)c3cc4c(cc3c2=O)OCO4)cc1,81%
9,COC(=O)CSc1nnc(C2CCCCC2)n1Cc1ccccc1,116%
10,O=C(CSc1nccn1C1CCCC1)Nc1ccc(C(F)(F)F)cc1,101%
11,Cc1ccc(-c2csc(=Nc3ccccc3)n2Cc2ccc3c(c2)OCO3)cc1,73%
12,CCOc1cc(-c2ccc(OC(=O)c3ccc(C)cc3)c(OC)c2)cc(=O)c2c(C)oc(C)c12,99%
13,O=C(NCc1ccccc1Cl)C(=O)NCC(c1ccco1)S(=O)(=O)c1cccs1 (configuration not stated),55%
14,CCn1c(=O)cc(SCC(=O)Nc2cc(Cl)ccc2OC)c2ccccc21,67%
15,O=C(CSc1nc2c([nH]c3ccccc32)c(=O)n1-c1ccc(Cl)cc1)c1ccccc1,94%
16,CCS(=O)(=O)N1CCCC(c2nc3c(nnn3Cc3ccc(C)cc3)c(=O)[nH]2)C1 (configuration not stated),88%
17,CCCOc1cccc(C(=O)N(Cc2sccc2C)C2CCS(=O)(=O)C2)c1 (configuration not stated),110%
18,Cc1nn(S(=O)(=O)c2ccc(F)cc2)c(C)c1S(=O)(=O)N1CCC(C)CC1,-1% (active)
19,Cc1nnc(Nc2ccc(C(=O)O)cc2)[nH]c1=O,108%
20,COc1ccc2nc(NS(=O)(=O)c3ccc(C)cc3)c(Nc3cc(Cl)ccc3OC)nc2c1,22% (active)
21,O=C(Nc1nc(-c2ccc(Br)cc2)ns1)c1ccc(F)cc1,52%
22,CCOC(=O)c1c(NC(C)=O)sc2c1CCC2,77%
23,COc1ccc(C(=O)NCCn2cc(SC(C)c3ccccc3)c3ccccc32)cc1OC (configuration not stated),61%

row,Compound,survival
1,CC(=O)Nc1ccccc1-c1nc2ccccc2n(CC(=O)Nc2cccc(C)c2C)c1=O,117%
2,COc1ccc(C2C(C(=O)Nc3cccnc3)=C(C)Nc3nc(-c4ccc(OC)c(OC)c4)nn32)cc1 (configuration not stated),150%
3,COC(=O)c1ccccc1NC(=O)CCCS(=O)(=O)c1nc(-c2ccccc2OC)cc(C(F)(F)F)n1,87%
4,Cc1ccc(-n2c(=O)c3c(C)c(C(=O)N(C)C)sc3n(Cc3ccccc3C)c2=O)cc1C,98%
5,CCOc1ccc(CC(=O)NCCc2csc3nc(-c4ccccc4F)nn23)cc1,91%
6,Cc1ccc(-n2c(SCC(=O)O)nc3sc4c(c3c2=O)CCCC4)cc1,90%
7,COc1ccc(CNC(=O)C2CCN(S(=O)(=O)c3ccc(C)cc3)CC2)cc1,56% (active)
8,CC(NC(=O)c1ccc(F)cc1)c1nc2ccccc2[nH]1 (configuration not stated),83%
9,O=C(Nc1ccc2nc(SCC(=O)N3CCCC3)sc2c1)c1ccc(Br)cc1,92%
10,Cc1ccc(C(=O)Nc2ccc(NC(=O)c3cccs3)cc2)cc1C,66%
11,CCCN(CCC)CC(O)Cn1cc(/C=C/C(=O)c2ccc(Br)cc2)c2ccccc21 (configuration not stated),66%
12,CCc1ccc(-c2[nH]c3c(c2-c2sc(C)c(C(=O)OC)c2O)c(=O)[nH]c(=O)n3C)cc1,23% (active)
13,CC(C)c1ccc(NC(=O)C2CCN(C(=O)c3ccc(F)cc3)CC2)cc1,61%
14,CC1=C(C(=O)Nc2ccc(Cl)cc2)C(CC(C)C)n2nc(SCc3ccccc3C)nc2N1 (configuration not stated),127%
15,CCc1ccc(NCc2cccn2-c2nnc(N3CCCCCC3)s2)cc1,-6% (active)
16,O=S(=O)(Nc1ccc(-c2ccc(N3CCCC3)nn2)cc1)c1ccc(C(F)(F)F)cc1,72%
17,Cc1ccc(COC(=O)c2ccc(-c3nnn(Cc4ccc(C)cc4)n3)cc2)cc1,69%
18,CCCCOC(=O)c1ccc(NC(=O)c2sc3nc(C)cc(C)c3c2N)cc1,65%
19,O=C(NCc1ccc(F)cc1Cl)c1cc(=O)[nH]c2ccc(S(=O)(=O)N3CCCCC3)cc12,102%
20,Cc1ccc(CNC(=O)CSc2c(C(C)C)cnc3c2c(=O)n(C)c(=O)n3C)cc1,85%
21,Cc1cc(NC(=O)c2cc(-c3ccc(Br)cc3)on2)nn1Cc1ccc(Cl)cc1,155%
22,Cc1ccccc1OCC(=O)Nc1ccc(S(=O)(=O)N(Cc2ccccc2)c2ccccc2)cc1,66%
23,Cc1ccc2[nH]cc(C(c3ccccc3)c3cccs3)c2c1 (configuration not stated),12% (active)

row,Compound,survival
1,COc1cc(OC)c(C2Nc3c(C)cccc3-c3cc(C)nn32)cc1OC (configuration not stated),184%
2,Cc1ccc(CSC2=Nc3ccccc3C3=NC(CCC(=O)NCc4cccs4)C(=O)N23)c(C)c1 (configuration not stated),76%
3,COc1ccc(C(=O)c2sc3nc(-c4ccc(C)cc4)cc(C(F)(F)F)c3c2N)cc1,134%
4,O=C(Cn1c(=O)nc(-c2ccccc2F)c2cc(Cl)ccc21)Nc1ccccc1C(F)(F)F,96%
5,Cc1cccc(NC(=O)c2c(NC(=O)C(F)(F)F)sc3c2CCCCC3)c1,-3% (active)
6,CN(Cc1ccccc1)C(=O)Cn1ncc2c3ccccc3n(Cc3cccc(Cl)c3)c2c1=O,90%
7,CCCCc1nc2ccccc2c(C(=O)O)c1C,75%
8,COc1ccc(NC(=O)Cn2c(=O)n(-c3ccccc3)c(=O)c3c4c(sc32)CCCC4)cc1,98%
9,O=C(CSc1nnc(-c2ccccc2)o1)Nc1ccccc1,82%
10,CCc1ccc(NC(=O)Cn2ccn(-c3cccc(Cl)c3)c(=O)c2=O)cc1,61%
11,Cc1c(C)n(Cc2ccccc2)c2ccc(C(=O)NC(C)c3ccccc3)cc12 (configuration not stated),78%
12,O=C1CN(C(=O)COc2ccc(Cl)cc2)C(c2ccccc2)c2cc(Br)ccc2N1 (configuration not stated),60%
13,Cc1ccc(NC(=O)n2ncc3c(C)cccc32)c(C)c1,85%
14,N#Cc1nc(-c2ccc(COc3ccc(Cl)cc3)o2)oc1N1CCN(c2ccccc2)CC1,64%
15,CCOC(=O)c1c(NC(=O)c2cc(-c3cccc(Cl)c3)on2)sc(C)c1C,56% (active)
16,COc1ccc(C(=O)NNc2ncnc3c2cnn3-c2ccc(C)c(Cl)c2)cc1,69%
17,COc1ccc(CCNC(=O)c2cc(-c3ccccc3)nc3ccccc23)cc1OC,58%
18,CCOC(=O)c1oc2c(c1C)-c1nn(Cc3ccccc3Cl)cc1CC2,38% (active)
19,Cc1cc(C)cc(NC(=O)CCCn2c(=O)c3cccn3c3ccccc32)c1,59%
20,CCN1CCN(c2csc3ccc(C)cc3c2=O)CC1,74%
21,CCOc1ccc(C(=O)Nc2ccc(-c3nc4cc(C(C)C)ccc4o3)cc2)cc1Cl,65%
22,CC(C)(C)c1ccc(NC(=O)CSc2nnc3scc(-c4ccccc4)n23)cc1,41% (active)
23,CCc1nnc(NC(=O)c2cc(=O)c3cc(C)ccc3o2)s1,79%

row,Compound,survival
1,CCC(c1nnnn1CCOC)N1CCN(c2nc3ccccc3s2)CC1 (configuration not stated),87%
2,CC(C)(C)OC(=O)N1CCC(c2c(C(=O)O)cnn2-c2ccc(F)cc2F)CC1,87%
3,Cc1ccc(NCc2cc3cc4c(cc3n(CC(=O)Nc3ccc(F)cc3F)c2=O)OCCO4)cc1,70%
4,COc1cc(Cl)c(C)cc1NC(=O)c1cn(C2CCCC2)c(=O)c2c1c1ccccc1n2C,109%
5,O=C(COc1ccccc1-c1nc(-c2ccccc2)no1)Nc1ccccc1[N+](=O)[O-],31% (active)
6,CCCCc1nn2c(C)c(-c3ccc(OCC)cc3)nc2s1,103%
7,COc1ccc(CC2C(=O)Nc3ccc(Br)cc32)cc1OC (configuration not stated),82%
8,Cc1nn(C(=O)COc2ccccc2Br)c(C)c1Sc1ccccc1,54%
9,CCCn1c2ccccc2c2cnn(CC(=O)N3CCN(c4ccccc4F)CC3)c(=O)c21,-4% (active)
10,Nc1c(C(=O)NCc2ccc(Cl)cc2Cl)nnn1Cc1ccc(Br)cc1,45% (active)
11,COc1ccccc1C1Nc2ccccc2-n2c(-c3ccccc3)c3c(=O)n(C)c(=O)n(C)c3c21 (configuration not stated),53%
12,CC(=O)Nc1nonc1-c1nnc(SCC(=O)Nc2ccc(C)cc2)n1-c1ccccc1,53%
13,Cc1ccc(-n2c(SCc3nc(-c4ccc(Cl)cc4)no3)nnc2-c2ccncc2)cc1,37% (active)
14,Cc1cccc(-c2noc(CNC(=O)c3ccccc3Br)n2)c1,72%
15,COc1cc(/C=C/c2nc3cc(Cl)ccc3c(=O)n2-c2cccc(C(F)(F)F)c2)cc(OC)c1OC,96%
16,COc1ccccc1-c1noc(CSc2nc3ccc(C)cc3[nH]2)n1,102%
17,CCOC(=O)c1ccccc1NC(=O)c1sc2nc3n(c(=O)c2c1C)CCCCC3,37% (active)
18,Cc1ccc(C)c(NC(=O)CSc2nnc(C)n3c2cc2occc23)c1,66%
19,Cc1ccc(S(=O)(=O)c2nc(-c3ccco3)oc2SCc2ccc(F)cc2)cc1,66%
20,Cc1cccc(CNC(=O)c2sc3ncnc(N(C)C4CCCCC4)c3c2C)c1,46% (active)
21,O=c1[nH]c2ccc(NCc3ccccc3F)cc2[nH]1,94%
22,COc1ccc(Cl)cc1NC(=O)c1c(NCc2ccc(C)o2)sc2c1CCCC2,74%
23,CCCc1cc(=O)[nH]c(Nc2cccc(Cl)c2Cl)n1,68%

# Source: PubChem BioAssay AID463173 (ICCB-Longwood Screening Facility, Harvard Medical School, 2010)
